# Laboratory results as given in ChEMBL document CHEMBL1157539, “Thousands of chemical starting points for antimalarial lead identification” (Nature, 2010).
# Columns and labels:
# Type in all cases: functional
# Plasmodium falciparum [1] = experiment: GSK_TCMDC: Inhibition of Plasmodium falciparum 3D7 in whole red blood cells, using parasite LDH activity as an index of growth. Test compounds present at 2uM
# Plasmodium falciparum [2] = experiment: GSK_TCMDC: Inhibition of Plasmodium falciparum Dd2 in whole red blood cells, using parasite LDH activity as an index of growth. Test compounds present at 2uM
# HepG2 = experiment: GSK_TCMDC: Percent inhibition of human HepG2 cell line. Test compounds present at 10uM.
Structure (SMILES),Inhibition (Plasmodium falciparum [1]) [%],Inhibition (Plasmodium falciparum [2]) [%],Inhibition (HepG2) [%]
Cc1cc(C)c(C(=O)Nc2ccc3nc(C)cc(N)c3c2)c(C)c1.Cl,84,14,12
Cc1cc(Nc2cccc(C(F)(F)F)c2)nc(N)n1,98,24,5
O=C(NCc1ccccc1)c1nn(CCCN2CCC(N3CCCC3)CC2)cc1-c1ccc(Cl)c(Cl)c1,100,89,29
Cc1cccn2c(=O)c3cc(C(=O)NCCc4ccccc4)c(=N)n(CCCOC(C)C)c3nc12,100,40,19
O=C(Nc1cccc(-c2cccc(-c3nc4ccccc4[nH]3)c2)c1)c1cccnc1,95,14,12
O=C(CCc1nc2c(cnn2-c2ccccc2)c(=O)[nH]1)NC1CCSc2ccccc21 (stereo not drawn),95,52,10
C=C1C[C@@H](n2cnc3c(NC(=O)c4ccccc4)ncnc32)[C@@H](F)[C@@H]1OC(c1ccccc1)(c1ccccc1)c1ccccc1,98,97,16
Cc1cc(N[C@@H](Cc2ccccc2)C(=O)NCCCOC(C)C)nc(NCCc2ccc(F)cc2)n1.O=C(O)C(F)(F)F,100,36,15
CN1CCc2cc(NC(=O)c3cc4ccccc4s3)cc(-c3ccccc3)c2CC1.Cl,91,11,20
Oc1cc(Nc2ccnc3cc(-c4ccc(CN5CCCCC5)o4)ccc23)c(Cl)cc1F,100,81,30
CCCCc1ccc(Cc2cnc3nc(N)nc(N)c3c2C)cc1,96,5,64
O=C(NC1CCN(c2ncc(C(F)(F)F)cc2Cl)CC1)c1cccs1,84,65,15
Cc1c[nH]c(CCNC(=O)c2cc(-c3ccc(Cl)cc3)cs2)n1,100,7,12
CN(C)c1cccc2c(S(=O)(=O)Nc3cccc(CCN4CCC(N5CCCCC5)CC4)c3)cccc12,98,54,41
CC(C)COc1ccc(Cl)cc1Cc1ccc(-c2nc3ccc(Cl)cc3[nH]2)o1,97,96,19
COC(=O)Cn1c(C2CCN(CC3CCN(C(=O)/C=C/c4ccc(Cl)c(Cl)c4)CC3)CC2)nc2ccccc21,86,2,19
CCN1CCCC1CN(Cc1ccc(-c2ccc(C(F)(F)F)cc2)cc1)C(=O)Cn1c(CCc2cccc(F)c2F)nc(=O)c2ccccc21.O=C(O)C(O)C(O)C(=O)O (stereo not drawn),94,51,40
NC(=O)CCC(NC(=O)CNC(=O)Nc1cccc(C(F)(F)F)c1)C(=O)O (stereo not drawn),97,93,1
CCC(C)C(COC(=O)c1cc(OC)c(OC)c(OC)c1)N(C)CCN(C)C(COC(=O)c1cc(OC)c(OC)c(OC)c1)C(C)CC.Cl (stereo not drawn),84,45,20
CS(=O)(=O)c1ccc(CNCc2cccc(-c3cccc(-c4nc5cc(F)ccc5[nH]4)c3)c2)cc1.O=C(O)C(F)(F)F,100,84,11
COc1cc(NC(=O)N2CCOC(CCN3CCC(c4ccccc4)CC3)(c3ccc(Cl)c(Cl)c3)C2)cc(OC)c1OC (stereo not drawn),93,73,15

Structure (SMILES),Inhibition (Plasmodium falciparum [1]) [%],Inhibition (Plasmodium falciparum [2]) [%],Inhibition (HepG2) [%]
Cc1ccc(C(=O)Nc2ccc(Nc3ccnc4cc(-c5ccncc5)ccc34)cc2O)cc1,97,100,14
COc1ccc(S(=O)(=O)N2CCCc3ccc(Br)cc32)cc1N1CCN(C(=O)C(Cl)(Cl)Cl)CC1,97,93,23
Cc1cc(N(C)C2CCN(CC3CCCCC3)C2)nc(Nc2ccc(Cl)cc2)n1 (stereo not drawn),98,35,0
COc1ccccc1NC(=O)Nc1ccc(-c2ccc(-c3nc4cccc(C)c4[nH]3)s2)cc1,100,99,71
CC(C)CC(NC(=O)c1ccc(F)cc1)C(=O)N[C@H](/C=N/N1CCNC1=O)CC(C)C (stereo partly drawn),89,84,0
CCCCCC(C)(C)NC[C@@H](O)[C@H](Cc1ccccc1)NC(=O)c1cc(NCC)cc(N2CCCC2=O)c1.O=CO,99,97,9
CN(C)CCCc1cc2c(cc1Cl)CCN2C(=O)Nc1ccc(-c2ccncc2)c2ccccc12,94,0,4
Nc1ncc(OC2CCCCC2)c(N)n1,94,0,0
Cc1cc(NCC(C)C)c2[nH]nc(-c3ccccc3)c2n1,99,30,9
CN1c2ccccc2Sc2cc(CNCCSCCNCc3ccc4c(c3)Sc3ccccc3N4C)ccc21.Cl,84,44,58
Cc1ccc(NC(=O)Cc2noc(CC3CCCN3C(=O)N[C@@H](C)c3ccccc3)n2)cc1 (stereo partly drawn),95,90,1
COc1ccc(CN2CCCC(Nc3ccc(F)c(F)c3)C2)c(O)c1 (stereo not drawn),95,83,14
C[C@H](Cc1ccc(S(=O)(=O)c2ccc(C[C@@H](C)NC[C@H](O)c3cccc(Cl)c3)cc2)cc1)NC[C@H](O)c1cccc(Cl)c1.Cl,99,98,100
COc1cc(F)c2ncc(Cl)c(CCN3CCC(NCc4ccc5c(c4)NC(=O)CO5)CC3)c2c1.Cl,95,79,32
CC1=NN(c2ccc(C)c(C)c2)C(=O)C1=NNc1cccc(-c2cccc(NC(=O)OC(C)(C)C)c2)c1O,94,21,39
C[C@H]1CN(Cc2cccc(-c3cc(CNC(=O)c4cccc(CN5CCN(CCOc6ccccc6)CC5)c4)ccc3F)c2)CCN1.O=C(O)C(F)(F)F,91,88,59
CCN1CCC(N2CCC(C(=O)Nc3cccc(-c4cccc(Cl)c4)c3)CC2)CC1,91,82,54
Cc1cc(Nc2ncc3c(n2)N(C2CCC2)CC3)ccc1N1CCN(C)CC1.Cl,100,100,27
Cc1cc(N[C@@H](CC(C)C)C(=O)NCCc2ccccc2)nc(Nc2ccccc2)n1.O=C(O)C(F)(F)F,100,38,1
O=C(NC1CCN(Cc2ccc(F)cc2)CC1)c1ccc(-c2cccc(C(F)(F)F)c2)s1.O=C(O)C(F)(F)F,83,11,88
CCc1cn2c3c(cc(C(=O)N[C@@H](Cc4cccc(F)c4)[C@H](O)CNC4CC4)cc13)N(C)S(=O)(=O)CC2.O=CO,98,98,2

Structure (SMILES),Inhibition (Plasmodium falciparum [1]) [%],Inhibition (Plasmodium falciparum [2]) [%],Inhibition (HepG2) [%]
CN(Cc1cccc(F)c1)C1CCN(c2cc(NC(=O)c3cccc(F)c3)ccn2)CC1.O=C(O)C(F)(F)F,94,13,12
COc1ccc2c(NN=Cc3cccc(Cl)c3)ccnc2c1,100,94,32
Cc1cccc(Nc2nccc(NCC(O)c3ccc(C(F)(F)F)cc3)n2)c1 (stereo not drawn),100,54,11
CCOC(=O)c1ccc(OCCOc2ccccc2)cc1,99,0,63
CCS(=O)(=O)c1ccc(-c2cnc3[nH]cc(-c4ccc(N)cc4)c3c2)cc1,92,99,24
CN(C)CCCNCc1ccc(-c2ccc(F)c(Cl)c2)o1.Cl,93,69,29
CCCCN1CCN(c2cc(NS(=O)(=O)c3ccc(C(=O)Nc4ccc(C(F)(F)F)cc4)cc3)ccc2OC)CC1.O=C(O)C(F)(F)F,99,20,17
Cn1nc(-c2ccccc2F)c2cc(C(=O)Nc3cccnc3)sc21,92,82,5
Nc1cccc(CNCc2cccc(-c3ccc(-c4nc5ccccc5[nH]4)s3)c2)c1.O=C(O)C(F)(F)F,100,90,8
Cc1c(CC(=O)NCCC2CCN(CCCCCNC(=O)/C=C/c3ccc(Cl)c(Cl)c3)CC2)sc2ccc(Cl)cc12,92,8,59
COc1cc2c(Nc3ccc(Br)cc3F)ncnc2cc1OCC1CCN(C)CC1.Cl,97,16,10
CCCCOc1ccc(N2C(N)=NC(N)=NC2(C)C)cc1.Cl,97,3,16
CN1CCN(Cc2ccc(-c3ccc4c(Nc5ccc(Oc6ccccn6)cc5)ccnc4c3)o2)CC1,100,99,13
Cc1ccc(-c2nnc(-c3ccc(C(=O)NC4CCN(Cc5ccc(C#N)cc5)CC4)cc3)o2)cc1Br,91,7,41
Cc1nc(Nc2ccncc2)cc(-c2ccncc2)n1,100,3,6
CCOC(=O)c1c(-c2ccccc2)nc2c(sc3ccccc32)c1O,97,65,2
COc1cc(C(=O)NC2CC(C)(C)N(C)C(C)(C)C2)ccc1-c1cc2cc(Cl)c(Cl)cc2[nH]1,89,36,65
O=C(Cn1c2ccccc2c(=O)c2ccc(Cl)cc21)Nc1ccc(C(F)(F)F)cc1,99,100,30
NC1=NC(c2ccccc2)(c2ccccc2)C(=O)N1CCCCc1ccccc1.O=CO,96,81,14
